PAFAH2 inh – PAFAH2 (human) inhibition | recombinant PAFAH2, FP-rhodamine activity probe, fluorescence polarization | AID 492956 | inhibition, % at 3.39 µM | 340,000 tested, 0.99% active;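 active = inhibition above the mean over all tested compounds plus 3 SD, cut at about 30% in these data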;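 also: inhibitors block probe labeling of enzyme so polarization drops; 0% = enzyme with DMSO and 100% = wells lacking PAFAH2 protein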
PAFAH1B3 inh – blocks human PAF acetylhydrolase 1B catalytic subunit 3; Q15102; recombinant PAFAH1B3, FP-rhodamine probe, fluorescence polarization; inhibition, % at 3.39 µM; 340,000 tested, 0.28% active;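 active = inhibition above the screen-wide average of all tested compounds plus 3 SD, cut at about 25% in these data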;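 also: 0% = enzyme with DMSO only and 100% = wells lacking PAFAH1B3 protein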
Target sequence (Q15102 whole entry, looked up): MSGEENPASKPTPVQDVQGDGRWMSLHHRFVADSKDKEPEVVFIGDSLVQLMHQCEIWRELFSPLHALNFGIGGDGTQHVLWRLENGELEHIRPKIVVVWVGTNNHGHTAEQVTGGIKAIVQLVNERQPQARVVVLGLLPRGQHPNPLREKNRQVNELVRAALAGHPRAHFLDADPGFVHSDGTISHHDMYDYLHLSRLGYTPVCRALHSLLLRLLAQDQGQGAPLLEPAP
pPAFAH FP inh – pPAFAH (human) enzyme inhibition | 330,000 tested, 1.5% active | inhibition, % at 3.39 µM | recombinant pPAFAH, FP-rhodamine probe fluorescence polarization;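 active = inhibition above the mean inhibition across the screen plus 3 SD, cut at about 25% in these data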;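 also: inhibitors block binding of the rhodamine activity-based probe so polarization drops; 0% = enzyme with DMSO and 100% = wells lacking pPAFAH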
PP1 inh – counter-screen for PP5 inhibitors: inhibitors of human PP1-alpha; inhibition, % at 6.7 µM; purified PP1alpha, OMFP fluorescence; 320,000 tested, 0.9% active;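 active = inhibition above the mean inhibition of all tested compounds plus 3 SD, computed separately for each screening campaign, cut at about 15% in these data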
PP5 inh – blocks human protein phosphatase 5 activity | P53041 | purified PP5c, OMFP substrate fluorescence | inhibition, % at 6.7 µM | 320,000 tested, 0.18% active;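 active = inhibition above the campaign's mean inhibition across all tested compounds plus 3 SD, cut at about 9.5% in these data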;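 also: 0% = DMSO only and 100% = 100 µM cantharidin control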
PAFAH1B2 inh – PAFAH1B2 (human) inhibition; 340,000 tested, 1.2% active; recombinant PAFAH1B2, FP-rhodamine activity probe, fluorescence polarization; P68402; AID 492953; inhibition, % at 3.39 µM;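 active = inhibition above the mean of all tested compounds plus 3 SD, cut at about 24% in these data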;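 also: 0% = enzyme with DMSO and 100% = wells lacking PAFAH1B2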
Target sequence (P68402 whole entry, looked up): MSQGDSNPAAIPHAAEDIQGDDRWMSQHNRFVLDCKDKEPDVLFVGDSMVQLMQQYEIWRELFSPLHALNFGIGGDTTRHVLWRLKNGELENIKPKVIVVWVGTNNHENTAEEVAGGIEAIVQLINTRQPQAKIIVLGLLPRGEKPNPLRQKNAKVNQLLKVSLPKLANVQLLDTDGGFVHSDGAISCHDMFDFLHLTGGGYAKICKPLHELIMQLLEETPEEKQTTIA
PAFAH2 FP conf – confirmation of human PAFAH2 inhibitors; shares compounds with PAFAH2 inh; recombinant PAFAH2, FP-rhodamine activity probe, fluorescence polarization; inhibition, % at 3.39 µM; 2,300 tested, 65% active;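 active = mean inhibition over three repeats above a set limit taken from the earlier primary screen, cut at about 30% in these data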;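 also: inhibitor blocks binding of rhodamine activity probe so polarization falls; 0% = enzyme with DMSO and 100% = wells lacking PAFAH2 protein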
The depositor's hits bear a star; / = no result given. Most compounds without a hit are left out; they make up all but 3.4% or so of the library.

SMILES	PAFAH2 inh	PAFAH1B3 inh	pPAFAH FP inh	PP1 inh	PP5 inh	PAFAH1B2 inh	PAFAH2 FP conf
O=C1CC[C@@H]2C[C@@]3(C[C@@H]4CCN1[C@H]24)Nc1cc([N+](=O)[O-])ccc1NC3=NCc1ccccc1	7	5	/	/	/	2	/
O=C(C=Cc1ccccc1)c1cc(Br)ccc1O	-3	4	/	/	/	4	/
CCCCNC(=O)c1onc(CSc2ccccc2CC)c1C(=O)O	58*	9	12	0	0	24	44*
Cn1nnc(NC(=O)/C=C/c2ccco2)n1	/	/	3	-2	-3	/	/
O=C(COC(=O)/C=C/c1ccc(F)cc1)NC1CCCC1	79*	3	/	/	/	3	86*
COc1ccc(Cc2nc3ccc(C(=O)N(C)C(C)c4ccon4)cc3o2)cc1 (stereo unspecified)	9	7	0	2	0	5	/
CCC(C)NC(=O)COC(=O)c1csc2c1CCCC2 (stereo unspecified)	57*	-6	6	-3	4	5	47*
COc1cc(/C=C/C(=O)OCC(=O)Nc2ccc3c(c2)OCCO3)ccc1OCC#N	42*	4	-4	0	0	-2	51*
Cc1cc(C(=O)CSc2nnc(N)s2)c(C)n1CCc1ccc(F)cc1	3	12	13	3	-1	10	/
CNS(=O)(=O)c1cccc(C(=O)OCC(=O)NC2CCCC2)c1	46*	8	6	-1	-1	-3	28
Cc1ccc(CN2C(=O)C(C)Nc3ncnc(N4CCOCC4)c32)cc1 (stereo unspecified)	4	-2	5	1	0	-1	/
COc1cc(OC)cc(-c2c(-c3cccs3)c3cc(-c4ccc(CN5CCOCC5)cc4)ccc3n2C)c1	-7	10	19	/	/	-4	/
O=C(COC(=O)/C=C/c1ccc(Cl)c(Cl)c1)NC1CC1	17	7	6	/	/	9	/
Cc1cc(F)ccc1S(=O)(=O)N(CC(=O)N1CCOCC1)CC(=O)N1CCOCC1	-10	7	4	/	/	4	/
CN(C)S(=O)(=O)c1cccc(COC(=O)c2ccc3c(c2)OCO3)c1	31*	3	8	2	2	3	25
O=C(CSc1nnc(-c2ccc(F)cc2)c2ccccc12)Nc1ccccc1	-3	9	2	15	5	3	/
Cc1ccc(C(=O)OCC(=O)Nc2ccc(N(C)C)cc2)cc1NC(=O)c1ccco1	41*	3	1	0	0	-2	35*
C=CCN1C(=O)/C(=C2/Sc3ccccc3N2CCCS(=O)(=O)O)SC1=S	34*	16	25*	3	1	14	22
CC(C)NC(=O)COC(=O)/C=C/c1ccc(F)cc1	36*	5	1	3	-2	-3	22
C#CCOCCOCCOCCNc1nc(N2CCOCC2)nc(N2CCN(C(=O)CCCCCCCCCCNC(=O)[C@@H](CCSC)n3cc(CCO)nn3)CC2)n1	2	2	10	-1	2	1	/
CC(C)(C)c1nc[nH]c(=O)c1Br	63*	5	8	1	2	5	41*
CCN(c1ccccc1)S(=O)(=O)c1cc(NC(=O)COC(=O)C2CC2)ccc1Cl	69*	0	15	-4	2	3	59*
O=C(O)CC1NC(=S)N(c2ccccc2)C1=O (stereo unspecified)	-4	-1	6	-2	1	-1	/
Cc1c(C(c2ccc(Br)cc2)c2c(C)n(C)n(-c3ccccc3)c2=O)c(=O)n(-c2ccccc2)n1C	37*	5	2	-9	-8	5	26
Cc1oc(-c2ccccc2)nc1C(=O)Nc1nccs1	32*	3	7	1	1	4	1
SMILES	PAFAH2 inh	PAFAH1B3 inh	pPAFAH FP inh	PP1 inh	PP5 inh	PAFAH1B2 inh	PAFAH2 FP conf
O=C(COC(=O)C1CC1)Nc1ccc(OC(F)F)cc1	55*	9	13	-5	0	1	46*
Cc1ccn(C(=O)c2ccc(NC(=O)CC(C)C)cc2)n1	62*	2	-1	-16	4	-1	56*
O=C(Nc1ccccn1)c1ccc(S(=O)(=O)N2CCCC2)cc1	4	4	7	-10	1	-1	/
O=C(NCCS(=O)(=O)N1CCCCC1)c1ccc2c(c1)OCO2	1	5	1	-1	1	2	/
O=C(COC(=O)/C=C/c1ccc2c(c1)OCO2)Nc1ccccc1	79*	8	3	-5	-2	9	81*
CCOC(=O)[C@H]1[C@H]2COc3ccc(Br)cc3[C@@H]2N2C(=O)CN(Cc3ccc(F)cc3)C(=O)[C@@]12C	-4	1	-4	0	5	-2	/
Cn1c(N)c(C(=O)COC(=O)COc2ccc(Cl)cc2Cl)c(=O)n(C)c1=O	-4	7	-8	/	/	10	/
Cc1ccc(NC(=O)COC(=O)c2ccc(Cl)nc2)cc1S(=O)(=O)N1CCCCC1	36*	-1	5	1	2	-1	38*
CN(C)C(=O)CCc1ccc2c3c([nH]c2c1)[C@]1(C)[C@@H](C(=O)N2CCOCC2)C[C@H](CC(=O)NC(C)(C)C)C(=O)N1CC3	1	8	6	/	/	3	/
CC(=O)c1c(COC(=O)c2ccccc2Cl)nc2ccccc2[n+]1[O-]	-7	-12	6	2	-1	2	/
O=c1ccnc(SCCc2ccc([N+](=O)[O-])cc2)[nH]1	-4	7	-3	1	0	14	/
N/C(=N\OC(=O)c1cccs1)C1(c2ccc(Cl)cc2Cl)CC1	58*	5	2	-6	0	7	30*
CCOC(=O)c1c(C)[nH]c(C(=O)OCC(=O)Nc2ccccc2)c1C	34*	0	3	6	-1	4	34*
COc1ccc(C(=O)OCC(=O)NC2CCCC2)c(OC)c1OC	89*	4	12	-2	2	1	81*
COCCN(CC1CCCN(C2Cc3ccccc3C2)C1)C(=O)c1cccc(C)c1 (stereo unspecified)	32*	-3	5	5	-2	2	19
O=C(NCC(c1ccco1)N1CCc2ccccc2C1)C(=O)Nc1ccc(F)cc1F (stereo unspecified)	-2	3	5	4	-1	0	/
O=C(O)c1ccc(N2CCCS2(=O)=O)cc1	-1	5	5	1	2	2	/
O=C(COC(=O)/C=C/c1ccc(F)cc1)NC1CC1	49*	1	2	/	/	-1	37*
CCN(c1ccccc1)S(=O)(=O)c1ccc(Cl)c(NC(=O)COC(=O)c2ccc(Cl)c(N)c2)c1	40*	6	19	5	4	8	20
COc1ccc(NC(=O)COC(=O)c2ccccc2SCC(=O)N2CCCC2)cc1	61*	1	6	-2	0	0	62*
C#CCOCCOCCOCCNc1nc(N2CCN(C(=O)[C@H](CCCCN)n3cc(CC(C)O)nn3)CC2)nc(N2CCN(C(=O)[C@H](Cc3ccc(O)cc3)n3cc(CCO)nn3)CC2)n1 (stereo partly specified)	2	4	/	/	/	3	/
N#CCC(=O)Nc1ccc(C(=O)OCC(=O)N(C2CCCCC2)C2CCCCC2)cc1	-6	-2	3	4	2	-2	/

Assay outcomes (PubChem BioAssay)
